Assay results reported in the supplement of paper PMC4466140.

What was measured:
Assay in all cases: SPOT peptide array binding signal intensity (averaged, normalized) (arbitrary units (background-subtracted, floor 0; scale differs between SH3 domains)); higher = stronger binding of the SH3 domain to the peptide
AgAbp1 = target: AgAbp1
Outline: (§1)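 SH3 domains from four yeast species were expressed as GST fusions in E. coli BL21(DE3) and purified on glutathione Sepharose. Each was incubated at 10 μg/ml overnight at 4°C in TBS-based blocking buffer on cellulose membranes bearing synthetic 15-mer peptides, in which serines replaced cysteines. Bound protein was detected with anti-GST antibody, an HRP anti-mouse secondary and luminol, then imaged and quantified with Genespotter. The binding signal is the normalized, background-subtracted spot intensity averaged over replicates, in arbitrary units that are not the same from one domain to another.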

AgBbc1 = target: AgBbc1
Outline: as §1

AgBem1-D1 = target: AgBem1-D1
Outline: as §1

AgBzz1-D1 = target: AgBzz1-D1
Outline: as §1

AgBzz1-D2 = target: AgBzz1-D2
Outline: as §1

AgCyk3 = target: AgCyk3
Outline: as §1

AgFus1 = target: AgFus1
Outline: as §1

AgHof1 = target: AgHof1
Outline: as §1

AgHse1 = target: AgHse1
Outline: as §1

AgLsb1 = target: AgLsb1
Outline: as §1

AgLsb4 = target: AgLsb4
Outline: as §1

AgMyo5 = target: AgMyo5
Outline: as §1

AgNbp2 = target: AgNbp2
Outline: as §1

AgRvs167 = target: AgRvs167
Outline: as §1

AgSho1 = target: AgSho1
Outline: as §1

AgSla1-D1-D2 = target: AgSla1-D1-D2
Outline: as §1

AgSla1-D3 = target: AgSla1-D3
Outline: as §1

CaAbp1-D1 = target: CaAbp1-D1
Outline: as §1

CaAbp1-D2 = target: CaAbp1-D2
Outline: as §1

CaBbc1 = target: CaBbc1
Outline: as §1

CaBem1-D1 = target: CaBem1-D1
Outline: as §1

CaBzz1-D1 = target: CaBzz1-D1
Outline: as §1

CaBzz1-D2 = target: CaBzz1-D2
Outline: as §1

CaCyk3 = target: CaCyk3
Outline: as §1

CaFus1 = target: CaFus1
Outline: as §1

CaHof1 = target: CaHof1
Outline: as §1

CaHse1 = target: CaHse1
Outline: as §1

CaLsb1 = target: CaLsb1
Outline: as §1

CaLsb4 = target: CaLsb4
Outline: as §1

CaMyo5 = target: CaMyo5
Outline: as §1

CaNbp2 = target: CaNbp2
Outline: as §1

CaRvs167 = target: CaRvs167
Outline: as §1

CaRvs167-3 = target: CaRvs167-3
Outline: as §1

CaSho1 = target: CaSho1
Outline: as §1

CaSla1-D1-D2 = target: CaSla1-D1-D2
Outline: as §1

CaSla1-D3 = target: CaSla1-D3
Outline: as §1

ScAbp1 = target: ScAbp1
Outline: as §1

ScBbc1 = target: ScBbc1
Outline: as §1

ScBem1-D1 = target: ScBem1-D1
Outline: as §1

ScBzz1-D1 = target: ScBzz1-D1
Outline: as §1

ScBzz1-D2 = target: ScBzz1-D2
Outline: as §1

ScCyk3 = target: ScCyk3
Outline: as §1

ScFus1 = target: ScFus1
Outline: as §1

ScHof1 = target: ScHof1
Outline: as §1

ScHse1 = target: ScHse1
Outline: as §1

ScLsb1 = target: ScLsb1
Outline: as §1

ScLsb2 = target: ScLsb2
Outline: as §1

ScLsb3 = target: ScLsb3
Outline: as §1

ScLsb4 = target: ScLsb4
Outline: as §1

ScMyo3 = target: ScMyo3
Outline: as §1

ScMyo5 = target: ScMyo5
Outline: as §1

ScNbp2 = target: ScNbp2
Outline: as §1

ScPex13 = target: ScPex13
Outline: as §1

ScRvs167 = target: ScRvs167
Outline: as §1

ScSho1 = target: ScSho1
Outline: as §1

ScSla1-D1-D2 = target: ScSla1-D1-D2
Outline: as §1

ScSla1-D3 = target: ScSla1-D3
Outline: as §1

SpAbp1-D1 = target: SpAbp1-D1
Outline: as §1

SpBbc1 = target: SpBbc1
Outline: as §1

SpBzz1-D1 = target: SpBzz1-D1
Outline: as §1

SpBzz1-D2 = target: SpBzz1-D2
Outline: as §1

SpCyk3 = target: SpCyk3
Outline: as §1

SpHof1 = target: SpHof1
Outline: as §1

SpHof1-2 = target: SpHof1-2
Outline: as §1

SpHof1-3 = target: SpHof1-3
Outline: as §1

SpHse1 = target: SpHse1
Outline: as §1

SpLsb1 = target: SpLsb1
Outline: as §1

SpLsb4 = target: SpLsb4
Outline: as §1

SpMyo1 = target: SpMyo1
Outline: as §1

SpNbp2 = target: SpNbp2
Outline: as §1

SpPex13 = target: SpPex13
Outline: as §1

SpRvs167 = target: SpRvs167
Outline: as §1

SpSla1-D1-D2 = target: SpSla1-D1-D2
Outline: as §1

SpSla1-D3 = target: SpSla1-D3
Outline: as §1

RKLRTVPGVPLIHLT
SPOT peptide array binding signal intensity (AgAbp1): 13
SPOT peptide array binding signal intensity (AgBbc1): 40.8
SPOT peptide array binding signal intensity (AgBem1-D1): 41
SPOT peptide array binding signal intensity (AgBzz1-D1): 8
SPOT peptide array binding signal intensity (AgBzz1-D2): 16
SPOT peptide array binding signal intensity (AgCyk3): 0.5
SPOT peptide array binding signal intensity (AgFus1): 53.5
SPOT peptide array binding signal intensity (AgHof1): 34.5
SPOT peptide array binding signal intensity (AgHse1): 19.5
SPOT peptide array binding signal intensity (AgLsb1): 2
SPOT peptide array binding signal intensity (AgLsb4): 18
SPOT peptide array binding signal intensity (AgMyo5): ≤ 0
SPOT peptide array binding signal intensity (AgNbp2): 934
SPOT peptide array binding signal intensity (AgRvs167): 2
SPOT peptide array binding signal intensity (AgSho1): ≤ 0
SPOT peptide array binding signal intensity (AgSla1-D1-D2): ≤ 0
SPOT peptide array binding signal intensity (AgSla1-D3): 0.25
SPOT peptide array binding signal intensity (CaAbp1-D1): 224
SPOT peptide array binding signal intensity (CaAbp1-D2): 83
SPOT peptide array binding signal intensity (CaBbc1): 171
SPOT peptide array binding signal intensity (CaBem1-D1): 1
SPOT peptide array binding signal intensity (CaBzz1-D1): 104
SPOT peptide array binding signal intensity (CaBzz1-D2): 90
SPOT peptide array binding signal intensity (CaCyk3): 17
SPOT peptide array binding signal intensity (CaFus1): 147
SPOT peptide array binding signal intensity (CaHof1): 0.5
SPOT peptide array binding signal intensity (CaHse1): 1.25
SPOT peptide array binding signal intensity (CaLsb1): ≤ 0
SPOT peptide array binding signal intensity (CaLsb4): 73
SPOT peptide array binding signal intensity (CaMyo5): 0.25
SPOT peptide array binding signal intensity (CaNbp2): 281
SPOT peptide array binding signal intensity (CaRvs167): 24.3
SPOT peptide array binding signal intensity (CaRvs167-3): 7.25
SPOT peptide array binding signal intensity (CaSho1): 3.5
SPOT peptide array binding signal intensity (CaSla1-D1-D2): 20
SPOT peptide array binding signal intensity (CaSla1-D3): ≤ 0
SPOT peptide array binding signal intensity (ScAbp1): 14
SPOT peptide array binding signal intensity (ScBbc1): 21
SPOT peptide array binding signal intensity (ScBem1-D1): 27.5
SPOT peptide array binding signal intensity (ScBzz1-D1): 10
SPOT peptide array binding signal intensity (ScBzz1-D2): 1.5
SPOT peptide array binding signal intensity (ScCyk3): 9
SPOT peptide array binding signal intensity (ScFus1): 37
SPOT peptide array binding signal intensity (ScHof1): 1
SPOT peptide array binding signal intensity (ScHse1): 178
SPOT peptide array binding signal intensity (ScLsb1): 1.5
SPOT peptide array binding signal intensity (ScLsb2): 2
SPOT peptide array binding signal intensity (ScLsb3): 1030
SPOT peptide array binding signal intensity (ScLsb4): 22
SPOT peptide array binding signal intensity (ScMyo3): ≤ 0
SPOT peptide array binding signal intensity (ScMyo5): 2
SPOT peptide array binding signal intensity (ScNbp2): 1190
SPOT peptide array binding signal intensity (ScPex13): 59.5
SPOT peptide array binding signal intensity (ScRvs167): 1390
SPOT peptide array binding signal intensity (ScSho1): 110
SPOT peptide array binding signal intensity (ScSla1-D1-D2): 73
SPOT peptide array binding signal intensity (ScSla1-D3): 23.5
SPOT peptide array binding signal intensity (SpAbp1-D1): 17.5
SPOT peptide array binding signal intensity (SpBbc1): ≤ 0
SPOT peptide array binding signal intensity (SpBzz1-D1): 71.5
SPOT peptide array binding signal intensity (SpBzz1-D2): ≤ 0
SPOT peptide array binding signal intensity (SpCyk3): ≤ 0
SPOT peptide array binding signal intensity (SpHof1): 22.8
SPOT peptide array binding signal intensity (SpHof1-2): 2
SPOT peptide array binding signal intensity (SpHof1-3): 229
SPOT peptide array binding signal intensity (SpHse1): 68.8
SPOT peptide array binding signal intensity (SpLsb1): 3.25
SPOT peptide array binding signal intensity (SpLsb4): 369
SPOT peptide array binding signal intensity (SpMyo1): 2.75
SPOT peptide array binding signal intensity (SpNbp2): 7.5
SPOT peptide array binding signal intensity (SpPex13): ≤ 0
SPOT peptide array binding signal intensity (SpRvs167): 616
SPOT peptide array binding signal intensity (SpSla1-D1-D2): 1
SPOT peptide array binding signal intensity (SpSla1-D3): ≤ 0
